Bioassay records from PubChem BioAssay.
Compounds with a hit are over-represented: about 7.9% of the library has one in this group of screens.
HT1080 IDH1KD tx: qHTS for induction of synthetic lethality in tumor cells producing 2HG: qHTS for the HT-1080-IDH1KD cell line | HT-1080 IDH1 knockdown viability, ATP luminescence, 48 h | Potency, µM (titrated, usually from 46.1 µM), inactives show at the highest dose activity, negative = toxicity, usual class: cytotoxic | actives 2% (n = 360,000) | AID 686971, 2013;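 further: 0% = DMSO wells and -100% = cell-free medium wells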
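In this qHTS, HT-1080 cells depleted of IDH1 are exposed for 48 h at 37 °C to compound titrations. Toxicity is scored from CellTiter-Glo luminescence, with DMSO as full viability and medium alone as none.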
KB-V1 cytotox: qHTS assay for MDR1-selective chemotherapeutics: Primary screen using the drug-selected MDR subline cells KB-V1; AID 1347076, 2019; KB-V1 MDR cells viability, CellTiter-Glo, 72 h; actives 3.4% (n = 400,000); Potency, µM (top dose mostly 46.1 µM), actives largely listed as cytotoxic; further: on the % scale 0 is the no-effect control and ±100 the full control effect; nearly all actives have a fitted effect of over 60% in size
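Cells of the MDR subline KB-V1 are plated, dosed with compound at multiple concentrations, and incubated 72 h at 37 degrees C; CellTiter-Glo is then added and luminescence read after 10 min.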
HT1080NT lethal: qHTS for induction of synthetic lethality in tumor cells producing 2HG: qHTS for the HT-1080-NT fibrosarcoma cell line; HT-1080-NT fibrosarcoma viability, CellTiter-Glo ATP luminescence, 48 h; actives 1.6% (n = 360,000); Potency, µM (doses to about 46.1 µM), for the others: top-dose activity, negative = less viability, actives largely listed as cytotoxic; AID 686970, 2013;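 further: NT is the 2HG producing partner of a matched IDH1 knockdown line; 0% = DMSO-treated cells and -100% = media-only wells without cells; nearly all actives have a fitted effect of over 55% in size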
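HT-1080-NT fibrosarcoma cells (2HG-overproducing), 750 cells/well in RPMI with 5% FBS, dosed after 2 h and incubated 48 h at 37C. CellTiter-Glo luminescence normalized to DMSO and no-cell wells; concentration-response curves fitted and classed.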
SW480 rerep: A quantitative high throughput screen for small molecules that induce DNA re-replication in SW480 colon adenocarcinoma cells. SW480 DNA re-replication, Hoechst DNA content imaging, 48 h. Potency, µM (doses to about 46.1 µM), for the others: at the top dose re-replication activation, most hits filed as activators. actives 1.8% (n = 340,000). AID 624297, 2012; further: % of control where 0% means no effect; nearly all actives have a fitted effect of over 55% in size
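SW480 cells exposed to compounds for 48 hr at 37 C, 5% CO2, then Hoechst-stained 40 min. Nuclear DNA content imaged by fluorescence scanning (405 nm excitation, 500-530 nm emission); re-replication scored as increased high-intensity nuclei.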
MCF10A rereplic: A quantitative high throughput screen for small molecules that induce DNA re-replication in MCF 10a normal breast cells. MCF 10A DNA re-replication, Hoechst nuclear intensity, 48 h. Potency, µM (top dose mostly 46.1 µM), for inactives: top-dose activity, positive = re-replication, actives largely listed as activators. actives 2.9% (n = 350,000); further: % of control where 0% means no effect; nearly all actives have a fitted effect of over 50% in size
KB-3-1 cytotox: qHTS assay for MDR1-selective chemotherapeutics: Primary screen using the parental adenocarcinoma cell KB-3-1. KB-3-1 viability, CellTiter-Glo ATP luminescence, 72 h. actives 1.4% (n = 400,000). Potency, µM (highest dose often 46.1 µM), usual class: cytotoxic; further: on the % scale 0 is the no-effect control and ±100 the full control effect; nearly all actives have a fitted effect of over 60% in size
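Screening of KB-3-1 cells (DMEM, 10% FBS, phenol-red free) ran from lowest to highest compound concentration; after 72 h at 37 °C viability was read luminescently and curves fitted.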
The depositor's hits bear a star; i = inactive; ? = inconclusive; . = no result given; [ ] = dose if it differs, or a comment. The call rests on the fitted dose curve; in most records, active means well fitted curve in the direction sought with a large enough effect; inconclusive means small, poorly fitted or top-dose-only effect, or another doubt; inactive means no such curve, though single readings can be large; an effect the other way counts as inactive or inconclusive. Potency means the concentration at half of the fitted maximal effect.

SMILES	HT1080 IDH1KD tx	KB-V1 cytotox	HT1080NT lethal	SW480 rerep	MCF10A rereplic	KB-3-1 cytotox
Cc1ccc(NC(=O)Cn2c(=O)oc3cc(S(=O)(=O)N4CCC(C)CC4)ccc32)cc1Cl	.	i	.	.	.	i
COc1cccc(NC(=O)CN(C)C(=O)/C=C/c2ccc(S(=O)(=O)N3CCCCCC3)cc2)c1	?	?	-15%	.	.	i
Cc1ccccc1NC(=O)OCc1cccnc1Sc1ccc(Cl)cc1	-17%	i	-1%	-7%	0%	i
CCCNC(=O)C1(C)CCCN(Cc2ccc3c(c2)OCO3)C1 (configuration not stated)	6%	i	-1%	.	.	i
CC[C@@H]1OC(=O)[C@H](C)[C@H](O[C@@H]2C[C@](C)(OC)[C@H](O)[C@H](C)O2)[C@H](C)[C@H](O[C@@H]2O[C@@H](C)C[C@@H](N(C)C)[C@@H]2O)[C@](C)(O)C[C@H](C)C(=NOCOCCOC)[C@H](C)[C@H](O)[C@]1(C)O	.	.	.	1%[20.6 µM]	-4%[20.6 µM]	.
NC(C(=O)O)C1ON=C(Cl)C1O (configuration not stated)	?	1.6µM*	21µM*	?	0%	0.33µM*
CCn1c(=O)cc(OCC(=O)NCc2ccc(C)o2)c2ccccc21	-12%	18µM*	-1%	1%	?	i
c1ccc(-[n+]2nc(Nc3cccc4ccccc34)sc2-c2c3ccccc3cc3ccccc23)cc1	8.2µM*	i	3.7µM*	-8%[9.22 µM]	9%	i
CCSc1nnc(NC(=O)CSc2nc3c(c(=O)n2CC)SC(C)C3)s1 (configuration not stated)	3%	2.6µM*	2%	-2%	10%	6.5µM*
C=CCNC(=O)C1CC1(c1cccc(C)c1)c1cccc(C)c1 (configuration not stated)	?	?	?	-20%	4%	i
CCN1C=C(Cc2ccc(F)cc2)C2=C(C1)C(c1ccc(F)cc1)C(C#N)=C(N)O2 (configuration not stated)	-1%[9.24 µM]	16µM*	?	?	?	?
CCn1cc(C2=NC(C)CO2)c2ccccc21 (configuration not stated)	10µM*	i	11µM*	4%	1%	i
COc1ccc(NC(=O)N2CCCC(c3nc(-c4ccc(C(C)C)cc4)no3)C2)cc1 (configuration not stated)	?	8.2µM*	11µM*	8%	?	?
CN(C(=O)COC(=O)c1c2c(nc3ccccc13)/C(=C/c1cccc([N+](=O)[O-])c1)CCC2)C1CCS(=O)(=O)C1 (configuration not stated)	5.8µM*	?	?	-2%	?	5.8µM*
CCCCCCSc1ccc(-c2nc3ccccn3c2NCCCC)cc1	4%	?	2%	0%	?	i
O=C(Nc1ccc(Cl)cc1)N1CCC(CN2CCCCCC2)CC1	.	i	.	.	.	i
O=C(Nc1ncc(Cc2cccc(Cl)c2)s1)c1cccs1	?	13µM*	?	14%	?	?
COc1ccc(N2CCN(C(=O)CNC(=O)Cc3ccccc3)CC2)cc1	-3%	.	0%	6%	0%	.
CCn1ncc(C2=NOC(C(=O)Nc3cccc(C(C)=O)c3)C2)c1C (configuration not stated)	-23%	18µM*	0%	-10%	-3%	?
Cc1ccc(Cn2c(C)c(CNC3CCCCC3)c(C(=O)O)c2C)cc1	.	?	.	.	.	i
COc1ccc(-c2nc(N=Nc3ccc(O)cc3)n[nH]2)cc1	-9%	i	7%	-4%	-4%	i
O=C(COC(=O)c1ccc(O)cc1O)NC12CC3CC(CC(C3)C1)C2	-2%	i	0%	0%	-9%	i
Cc1ccc(CSc2nnc(-c3cccs3)n2C)cc1	-9%	i	0%	3%	-14%	i
Cn1c(=O)c2ccccc2n(Cc2ccccc2F)c1=O	-12%	?	-22%	-4%	23%	i
c1ccc(-c2nnc3sc(-c4cc5ccccc5o4)nn23)cc1	?	i	18%	?	18µM*	i
SMILES	HT1080 IDH1KD tx	KB-V1 cytotox	HT1080NT lethal	SW480 rerep	MCF10A rereplic	KB-3-1 cytotox
CCc1c(C)sc(NC(=O)c2cc(-c3ccc(OC)c(OC)c3)on2)c1C#N	9%	i	9%	2%	5.2µM*	i
CCOC(=O)CSc1nc(Nc2ccc3c(c2)OCO3)c2ccccc2n1	-2%	i	1%	1%	-4%	i
COc1cc(C2CC(c3c(C)cc(C)[nH]c3=O)=NN2c2ccccc2F)cc(OC)c1OC (configuration not stated)	-7%	i	-11%	?	23µM*	i
CCCN1CN(c2ccccc2)C(=S)N(c2ccccc2)C1	12%	i	12%	3.7µM*	0%	i
O=C1NC2(CCCCC2)NN1c1ccccc1	5.2µM*	i	?	-1%[9.22 µM]	10%	i
CCc1cccc2c(N=O)c(O)[nH]c12	-18%	16µM*	0%	-5%	3%	?
CCOc1ccc(CCNC(=O)c2cc(=O)[nH]c3ccc(S(=O)(=O)N(CC)CC)cc23)cc1OCC	-15%	.	-3%	10%	8%	.
COCCNC(=O)Cn1nc(N2CCN(c3ccccc3OC)CC2)ccc1=O	.	i	.	.	.	i
COc1ccc(C2=NN(CN3C(=O)C(=O)c4ccccc43)C(c3ccc(OC)cc3)C2)cc1 (configuration not stated)	1%	i	3%	5.8µM*	2%	i
Nc1ncnc2c1ncn2[C@@H]1O[C@H](CO)[C@@H](O)[C@@H]1O	-2%	i	16%	-57%	7.3µM*	i
COc1ccc(-c2nnc(SCC(=O)N(Cc3ccccc3)C(C)(C)C)o2)cc1OC	-21%	9.2µM*	-19%	-16%	?	?
Cc1ccc(NC(=O)CN2C(=O)CCc3cc(S(=O)(=O)N4CCOCC4)ccc32)c(C)c1	.	i	.	.	.	i
CC(C)C(C)NC(=O)COc1ccc(Sc2ccc(OCC(=O)NC(C)C(C)C)cc2)cc1 (configuration not stated)	9%	2.9µM*	0%	4%	15%	?
Cc1ccc(CS(=O)(=O)c2ncc(Cl)c(C(=O)Nc3ccc(OC(F)F)cc3)n2)cc1	?	18µM*	16µM*	?	7.3µM*	23µM*
O=C(Nc1nccs1)c1cnccn1	26%	i	7%	-8%	20%	i
Cc1ccc(Cl)cc1N1CCN(CCCNC(=O)Cn2ncc3c([nH]c4ccccc43)c2=O)CC1	.	i	.	.	.	i
Cc1ccc(Nc2cc(C)nc3ncnn23)cc1	-1%	i	27%	-5%	4%	i
